Hit rate of the full screen: of about 360,000 compounds, about 17,000 (4.7%) were called active. Not shown: some 5% with an inconclusive outcome. No stated cut-off is given here; in the data, active means activity change below about -50%; inconclusive means mostly about -30% to -49%; inactive means weaker than that. Only a selection was taken, and actives are over-represented in it overall.
Assay: qHTS for Inhibitors of Inflammasome Signaling: IL-1-beta AlphaLISA Primary Screen
Conditions: THP-1 LPS/ATP IL-1B secretion, 16 h; at 57.5 µM, active compounds read low
Text: Inflammasomes are a set of intracellular multi-protein complexes that enable autocatalytic activation of inflammatory caspases and drive the innate immune response to counter harmful agents. […] A qHTS assay, based on AlphaLISA technology, was developed to screen the Molecular Libraries Small Molecule Repository (MLSMR) to look for novel inflammasome inhibitors. The assay detects IL-1B using AlphaLISA anti-IL-1B acceptor and donor beads. A decreased emission signal, indicating reduced IL-1B secretion, is the desired outcome for this assay. NIH Chemical Genomics Center [NCGC] NIH Molecular Libraries Probe Centers Network [MLPCN] MLPCN Grant: MH095513 Assay Provider: Shyam Biswal Ph.D., Johns Hopkins University Immunity. 2012 Jul 27;37(1):85-95. PMID: 22819042 [2] Curr Pharm Des. 2012;18(16):2320-8. PMID: 22390695
Three microliters containing 3000 THP-1 cells were dispensed into the wells of solid, white, tissue culture treated Greiner 1,536-well plates. Library compounds and positive control, Glyburide, were pin-transferred (23 nL) by a Kalypsys pin-tool equipped with a 1,536-pin array, resulting in final compound concentration ranges of 2.5 nM to 57.5 uM. After 1 hr of cell culture incubation (37 °C, 5% CO2), 1 microL of 1 microg/mL lipopolysaccharide (250 ng/mL, final) and 5 mM ATP (1.25 mM, final) were added to stimulate the cells. After 16 hr of cell culture incubation with the compounds, 1.5 uL of anti-IL-1B acceptor beads (6 ug/mL, final) and biotinylated antibody (0.6 nM, final) were added to the plate, followed by a 1 hr incubation at ambient temperature. To detect the secreted IL-1B, 1.5 uL of AlphaLISA SA-Donor beads (24 ug/mL, final) were added, followed by 30 min of incubation in the dark at ambient temperature. The AlphaLISA signal was read by a PerkinElmer EnVision plate reader with an ultrasensitive luminescence detector and 1536 Plate HTS AlphaScreen aperture (excitation of 680nm and emission of 615nm).
On the % scale 0 is the no-effect control and ±100 the full control effect.

SMILES | activity change
CCN(CC)c1ncnc2c1ncn2[C@H]1CN(Cc2cccs2)C[C@@H](CO)O1 | -12% (inactive)
O=C(NCc1ccccc1)c1cccc(NC(=O)C2CCCCC2)c1 | -13.6% (inactive)
COc1ccc(C(=O)NC2CCCc3c2cnn3-c2cccc(C)c2C)c(OC)n1 (stereo unspecified) | -78.6% (active)
Cc1nc2sc3c(c2c(=O)n1NC(=O)CCl)CCCC3 | -80.7% (active)
CC(NC(=O)COc1cccnc1[N+](=O)[O-])c1ccc(Cl)cc1Cl (stereo unspecified) | -26% (inactive)
CCCCCCCCCCCCN1C(=O)CSC1c1cccnc1 (stereo unspecified) | -56.2% (active)
Cn1c(N)cc(=O)n(C)c1=S | 19% (inactive)
CC[C@@H]1CC2=C(C(=O)OC(C)(C)O2)[C@@H](CC)O1 | 22.9% (inactive)
CC1(C(=O)NS(=O)(=O)c2ccccc2)CCN1C(=O)C1CCCCC1 (stereo unspecified) | 25.7% (inactive)
CCc1nc2ccc(C(=O)NCCNC(C)=O)cn2c1N(CC)Cc1cccc(Br)c1 | 27.3% (inactive)
CCOc1ccc(/C=N/OCC(=O)NCc2cccs2)cc1 | -0.513% (inactive)
CCOC(=O)Cc1csc(NC(=O)Nc2ccccc2)n1 | -69.2% (active)
CCn1cc(C(=O)NCC2CCCO2)c(=O)c2cc(S(=O)(=O)N3CCCCC3)ccc21 (stereo unspecified) | -22.1% (inactive)
Cc1c(NC(=O)c2cc(-c3ccc(Br)cc3)on2)c(=O)n(-c2ccccc2)n1C | -16.8% (inactive)
CCc1nc2c(OCc3ccc(C(F)(F)F)cc3)cccn2c1N(C)C(=O)CC(C)C | -8.97% (inactive)
Cc1ccc(NC2=C(Cl)C(=O)OC2OC(=O)c2ccccc2C)cc1 (stereo unspecified) | -89.8% (active)
CCN(CC)CC1(O)CCN(C(=O)c2ccc(Cl)c(Cl)c2)CC1 | 12.6% (inactive)
CCn1ccnc1CNC(=O)CC1C(=O)NCCN1Cc1ccc(F)cc1Cl (stereo unspecified) | -0.584% (inactive)
CCN(CC)CCCNC(=O)c1cc(-c2cccc(Cl)c2)on1 | -5.59% (inactive)
COc1ccc(-c2csc(Cc3nc(O)cs3)n2)cc1 | -95.7% (active)
O=[N+]([O-])c1ccc(N=NNc2ccc([N+](=O)[O-])cc2)cc1 | -3.41% (inactive)
COC(=O)c1ccc2nc(-c3cccc(Br)c3)c(Cc3ccccc3C(F)(F)F)n2c1 | 0% (inactive)
Cc1ccc(C(C(=O)NCC2CCCO2)N(C(=O)c2snc(C(N)=O)c2N)c2ccc(C(C)C)cc2)o1 (stereo unspecified) | -54.6% (active)

SMILES | activity change
COc1ccccc1C(=O)Nn1c(-c2cccs2)nc2ccccc2c1=O | -3.33% (inactive)
CCOc1ccc(C(C)=O)cc1COC(=O)c1cnc(Cl)c(Cl)c1 | -108% (active)
Cc1cccc(-n2c(SCC(N)=O)nc3c(c2=O)C2(CCCCC2)Cc2ccccc2-3)c1 | -72.3% (active)
Cc1nn(-c2ccccc2)c(C)c1/C=C/C(=O)OC(C)C(N)=O (stereo unspecified) | 9.76% (inactive)
CC(=O)Nc1cc(-c2ccccc2F)cn2c(-c3cccc(C(F)(F)F)c3)cnc12 | -13.7% (inactive)
Cc1ccc(-c2c[n+](CC(=O)Nc3ccccc3)c3n2CCC3)cc1 | -60.8% (active)
O[C@H]1CN(Cc2cccs2)[C@@H](c2ccc(Cl)cc2)C[C@@H]1n1cc(C2CC2)nn1 | 30.3% (inactive)
CCOC(=O)C(C)n1cnc2scc(-c3ccc(C)c(C)c3)c2c1=O (stereo unspecified) | -7.25% (inactive)
COc1ccc2c(c1)C(=O)Nc1cc(Cl)ccc1N2 | -52.1% (active)
N#Cc1cc([N+](=O)[O-])ccc1NCC1CCCO1 (stereo unspecified) | 16.2% (inactive)
O=C(Nc1ccc(Cl)cc1)C1Cc2c(-c3ccc4c(c3)OCO4)ccnc2O1 (stereo unspecified) | -19.5% (inactive)
CCCCCCSc1ccc([C@@H]2[C@@H]3C(=O)N(CC)C(=O)[C@@H]3[C@]3(C(=O)OC)CCCCN23)cc1OC | -74.8% (active)
CCOC(=O)C1CCCN(C(=O)c2ccc(C)c(S(=O)(=O)N3CCCCC3)c2)C1 (stereo unspecified) | 4.44% (inactive)
O=S(=O)(NCc1ccco1)c1cnc(Cl)c(Cl)c1 | -67.1% (active)
Cc1cc(Br)ccc1NC(=S)NC1CCCC1 | 0.7% (inactive)
Cc1ccc(N2C(=O)SC(N(CC(=O)O)c3ccc(C)cc3)C2=O)cc1 (stereo unspecified) | 18.1% (inactive)
O=C(NCC1CCCCC1)NCC1CCCCC1 | 5.16% (inactive)
CC(C)C[C@H]1CNC(=O)C(=O)N1C[C@@H]1CCCN1C[C@H](Cc1ccccc1)N1C[C@H](CC(C)C)N(CC2CCCCCC2)C(=O)C1=O | 0% (inactive)
CCOc1c2ccc(C(=O)NCc3ccc4c(c3)OCO4)cc2nn1C | -4.17% (inactive)
O=C(CN1CCN(c2ccc(O)cc2)CC1)Nc1ccc(-c2ccccc2)cc1 | 12.4% (inactive)
CC(C)C(NC(=O)OCc1ccccc1)C(=O)OCC(=O)N1C(C)CCCC1C (stereo unspecified) | -2.86% (inactive)
COc1c(O)cccc1-c1nnn(CCC(=O)OCC(=O)c2ccccc2)n1 | 14.4% (inactive)
CCc1ccc(OCC2c3cc(OC)c(OC)cc3CCN2C(C)=O)cc1 (stereo unspecified) | -10.3% (inactive)

SMILES | activity change
Cn1c(SCC(=O)Nc2ccc(Br)cc2F)nnc1-c1ccco1 | -12.1% (inactive)
CC1(C(=O)NS(=O)(=O)C2CC2)CCCN(C(=O)CSc2ccccc2)C1 (stereo unspecified) | 10.6% (inactive)
CCN(CC)CCN(C)C(c1ccnc2ccccc12)c1nnnn1-c1ccc2c(c1)OCCO2 (stereo unspecified) | -3.67% (inactive)
O=C(NCCN1CCOCC1)Nc1cccc(Cl)c1 | 2.78% (inactive)
O=C(NC1CCCCCC1)C1CCN(C(=O)c2ccc(Cl)cc2)CC1 | 9.37% (inactive)
CN[C@H]1C[C@H]2c3cc(Oc4ccccc4C)ccc3CCN2C(=O)[C@H]1[C@H](C)O | -11% (inactive)
C[C@H](CO)N1C[C@H](C)[C@@H](CN(C)C(=O)c2cnccn2)Oc2ncc(Br)cc2C1=O | 33.8% (inactive)
CCC(=O)OCc1c(C(F)(F)F)nn(C)c1Oc1cccc(C(F)(F)F)c1 | 2.89% (inactive)
CN(Cc1ccccc1F)C(=O)C(Cc1ccccc1)NC(=O)c1ccccc1 (stereo unspecified) | -84.2% (active)
CC1(C)CN(Cc2cccnc2)C(=O)[C@H]1CC(=O)Nc1ccc(Br)cc1 | 24.4% (inactive)
CCN(/N=C/c1ccccc1)c1cc(=O)n(C)c(=O)[nH]1 | 0% (inactive)
COCCCn1c(=O)/c(=C/c2ccccc2OC(C)C)s/c1=C(\C#N)C(=O)Nc1ccc(C(=O)O)cc1 | -11.6% (inactive)
Cc1ccc(S(=O)(=O)N2CCOCC2)cc1NC(=O)c1ccncc1 | 6.64% (inactive)
COc1ccc(-c2nn(-c3ccccc3)cc2/C=C\C(=O)N2CCOCC2)cc1[N+](=O)[O-] | -9.66% (inactive)
CCOC(=O)C1(CCOC)CCN(Cc2cc3ccccc3s2)CC1 | -8.97% (inactive)
COc1ccccc1N1N=C(c2cccs2)CC1c1ccccc1 (stereo unspecified) | 24% (inactive)
CC(C)(C)N1C(=O)[C@H]2[C@@H](c3ccc(Br)cc3)N3C(=O)N(c4cccc(Cl)c4)C(=O)[C@@]3(C)[C@H]2C1=O | -24.5% (inactive)
Cc1ccc(S(=O)(=O)N2CCCC2C(=O)OCc2nc3sc(C)c(C)c3c(=O)[nH]2)cc1 (stereo unspecified) | -4.97% (inactive)
CCOC(=O)c1ccccc1NC(=O)COC(=O)CCC(=O)N1CCOCC1 | -2.88% (inactive)
CCC(=O)Nc1nc2ccccc2n1Cc1ccccc1C | -56% (active)
Cc1ccc(O)c(CNc2nc3ccccc3n2C)c1 | -11.8% (inactive)
CN1OC[C@@H]2CN(C(=O)C(C)(C)C)[C@H](c3ccc(-n4ccnc4)cc3)C[C@@H]21 | -20.8% (inactive)
CC(C)(C)NC(=O)CN(Cc1cccs1)C(=O)CNS(=O)(=O)c1ccccc1 | -55.8% (active)

SMILES | activity change
O=C(CN1CCSCC1)N/N=C/c1ccc(F)cc1 | -9.62% (inactive)
COc1ccc(C(=O)O/N=C(\N)Cc2ccc(Cl)cc2Cl)cc1OC | -58.9% (active)
CCOc1ccc(Br)cc1S(=O)(=O)Nc1cccc(S(=O)(=O)N(CC)CC)c1 | -3.12% (inactive)
COc1ccc2c(c1)CCC/C2=N\OC(=O)c1ccccc1F | -13.5% (inactive)
N#CCSc1nc2ccc(N3CCOCC3)cc2c(=O)n1CCc1ccccc1 | -50.9% (active)
CC1(C)CC(N2CCN(C(c3ccccc3)c3ccccc3)CC2)=CC(=[N+]2CCCCC2)C1 | -71.2% (active)
O=C(NC1CCCCC1)C(c1cc2ccccc2o1)n1c(=O)c(-c2ccco2)nc2ccccc21 (stereo unspecified) | -2.14% (inactive)
CC(Nc1nc(N2CCOCC2)nc2ccccc12)c1ccccc1 (stereo unspecified) | 0% (inactive)
CC1(c2ccccc2)CC(C)(C)N(C(=O)c2cc([N+](=O)[O-])cc([N+](=O)[O-])c2)c2ccccc21 (stereo unspecified) | 5.37% (inactive)
COc1ccc(-c2nc3ccccc3c(=O)n2CCc2ccc(O)cc2)cc1 | -13% (inactive)
O=C(c1ccc(OC2CCN(Cc3ccccn3)CC2)cc1)N1CCCCCC1 | 2.11% (inactive)
CCOC(=O)c1ccccc1OC(=O)Oc1ccccc1C(=O)OCC | -16.9% (inactive)
FC(F)Oc1ccccc1NC(=S)Nc1cccc(Cl)c1Cl | 23.7% (inactive)
COc1ccc(-c2cc(NC=O)c3ncc(-c4cc(OC)c(OC)c(OC)c4)n3c2)c(OC)c1 | 39.1% (inactive)
COc1ccc2ccccc2c1/C=N/NC(=O)c1cc(C)[nH]n1 | 0% (inactive)
O=C(CC1NCCc2ccccc21)Nc1cccc(Cl)c1 (stereo unspecified) | -29.8% (inactive)
O=C(NCc1ccccn1)[C@@H]1CCCN1C(=O)[C@@H]1CCCN1C(=O)c1ccccc1 | 0% (inactive)
O=C(Nc1ccc(Cl)cc1)N1CCc2[nH]c3ccccc3c2C1 | -18.5% (inactive)
C/C(=N\N(C)C)c1ccc(OCCOc2ccc([N+](=O)[O-])cc2)cc1 | -52.7% (active)
COC(=O)C[C@H]1C[C@@H]2c3cc(N(C)C)ccc3O[C@@H]2[C@H](CO)O1 | 13.8% (inactive)
Nc1ccc(C(=O)N2CCN(S(=O)(=O)c3ccc(Cl)cc3)CC2)cc1[N+](=O)[O-] | -21.1% (inactive)
CCOc1ccc(CNC(=O)C2CCCN(c3nnc(C)c4c(C)n(-c5ccccc5)nc34)C2)cc1 (stereo unspecified) | 17.4% (inactive)
